An excerpt weighted towards active compounds, which were near 3% of everything screened.
SENP6 inh: SENP6 protease inhibition; Q9GZR1; Recombinant SENP6 catalytic domain, aminoluciferin luminescence; inhibition, % at 10 µM; actives 1.8% (n = 330,000); AID 2599;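 active = inhibition above about 50% at the single tested dose, limit read from the data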;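 note: plate controls were DMSO wells with enzyme for no effect and DMSO wells lacking enzyme for full effect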
PPC-1+TRAIL kill: kills PPC-1 cancer cells in the presence of TRAIL; cell killing (% activity), % at 4 µM or 5 µM; actives 0.41% (n = 220,000); PPC-1 cells + TRAIL, ATPLite viability luminescence; AID 1443;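 active = cell killing above 50% in the first pass at 4 µM, then a duplicate retest at 5 µM averaging 50% or more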;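 note: plate controls were cells with TRAIL plus DMSO for no effect and medium-only wells lacking cells for full effect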
SENP7 inh: blocks the human protease SENP7. Q9BQF6. recombinant SENP7, Z-RLRGG-aminoluciferin luminescence, 40 min. inhibition, % at 5 µM. actives 1.5% (n = 330,000). AID 434973;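 active = inhibition above about 50% at the single test dose, limit read from the data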;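 note: plate controls were DMSO with enzyme for no effect and no enzyme buffer wells for full effect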
Target sequence (Q9BQF6 706-1050 limits assumed): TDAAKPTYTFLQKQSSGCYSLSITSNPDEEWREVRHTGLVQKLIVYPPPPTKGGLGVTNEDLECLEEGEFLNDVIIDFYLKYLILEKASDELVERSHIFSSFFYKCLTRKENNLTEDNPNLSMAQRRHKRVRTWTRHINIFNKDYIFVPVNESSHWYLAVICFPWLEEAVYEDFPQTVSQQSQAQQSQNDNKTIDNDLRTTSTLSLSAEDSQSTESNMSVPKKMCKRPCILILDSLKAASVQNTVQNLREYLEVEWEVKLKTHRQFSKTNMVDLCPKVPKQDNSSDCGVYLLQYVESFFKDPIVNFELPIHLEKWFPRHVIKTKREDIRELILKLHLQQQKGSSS
SENP8 block-1: blocks human SENP8 cleavage of Nedd8 substrate | AID 602440 | Q96LD8 | actives 0.64% (n = 360,000) | inhibition, % at 20 µM | recombinant SENP8, Nedd8 substrate fluorescence; in the data active = inhibition mostly above about 40%, no sharp cut-off; inactive = mostly below about 27%
TRAIL sens C8: caspase-8 TRAIL sensitization. NB7+C8 cells + TRAIL, ATPlite viability luminescence. inhibition (viability loss, TRAIL sensitization), % at 10 µM. actives 1% (n = 360,000). AID 624354;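 active = compounds causing at least 50% loss of cell viability in the single-dose screen, relative to plate controls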
SENP8 block-2: blocks the human protease SENP8 | Q96LD8 | AID 2540 | inhibition, % at 10 µM | actives 1.2% (n = 330,000) | purified SENP8, Z-RLRGG-aminoluciferin cleavage, luminescence; in the data active = inhibition above about 50%
PPC1 cytotox: kills PPC-1 cells; shares compounds with PPC-1+TRAIL kill; PPC-1 viability, ATPlite luminescence, overnight; cytotoxicity, % at 5 µM; actives 50% (n = 1,200);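 active = reconfirmed compounds whose average cytotoxicity reaches 50% or more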;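 note: 0% = DMSO-treated cells and 100% = wells holding medium but no cells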
Numbers without * were called inactive.

What do the screens show for `COc1cccc(N2CCN(c3nc(-c4ccccc4C)cc(=O)[nH]3)CC2)c1`?
SENP6 inh: 5.4; SENP7 inh: 2.3; SENP8 block-1: 10.3; TRAIL sens C8: 6.3; SENP8 block-2: 2.3

How did Cc1cccc(NS(=O)(=O)c2ccc(C)c(C(=O)OCC(=O)Nc3cc(C)on3)c2)c1 do in these assays?
SENP6 inh: -16.9; PPC-1+TRAIL kill: 6.5; SENP7 inh: -6.5; SENP8 block-1: 9.0; TRAIL sens C8: 13.9; SENP8 block-2: -2.7; PPC1 cytotox: 7.3

How did O=C1C(Cl)=C(NCCN2CCCCC2)C(=O)c2ccccc21 do in these assays?
SENP6 inh: 37.0; PPC-1+TRAIL kill: 47.5; SENP7 inh: 20.0; SENP8 block-1: 76.1*; TRAIL sens C8: 91.9*; SENP8 block-2: 29.7; PPC1 cytotox: 46.3

Results for Cc1cccc(N=C2NN=C(c3ccc4c(c3)OCCO4)CS2)c1 ?
SENP6 inh: 23.3; PPC-1+TRAIL kill: 36.0; SENP7 inh: -4.0; SENP8 block-1: -71.4; TRAIL sens C8: 28.7; SENP8 block-2: 20.2; PPC1 cytotox: 32.8

How did Oc1cc2c(cc1CN1CCN(c3ncccn3)CC1)OCO2 do in these assays?
SENP6 inh: -4.0; SENP7 inh: -3.9; SENP8 block-1: 4.6; TRAIL sens C8: 3.6; SENP8 block-2: 8.6

What do the screens show for `O=C(O)CCC(=O)Nc1ccc(F)cc1`?
SENP6 inh: -2.7; PPC-1+TRAIL kill: -11.2; SENP7 inh: 8.8; SENP8 block-1: 16.1; TRAIL sens C8: 10.7; SENP8 block-2: 7.7; PPC1 cytotox: -11.8

Results for Oc1ccc(-c2nnc(-c3ccc(O)cc3)nn2)cc1 ?
SENP6 inh: 47.6; PPC-1+TRAIL kill: 53.1*; SENP7 inh: 18.9; SENP8 block-1: 18.1; TRAIL sens C8: 63.9*; SENP8 block-2: 38.7; PPC1 cytotox: 53.9*

Results for COc1cc(CC(=O)N(CC(C)C)C2CCS(=O)(=O)C2)cc(OC)c1OC (stereo unspecified) ?
SENP6 inh: -3.7; SENP7 inh: 9.9; SENP8 block-1: 13.6; TRAIL sens C8: -7.4; SENP8 block-2: -3.4

How did CCCN1CCN(C(=O)c2ccccc2-c2nc3ccccc3s2)CC1 do in these assays?
SENP6 inh: 0.1; PPC-1+TRAIL kill: -5.8; SENP7 inh: -7.3; SENP8 block-1: -4.1; TRAIL sens C8: -12.0; SENP8 block-2: -2.5

Results for COCCNC(=O)c1ccc2c3n(nc2c1)-c1ccccc1CO3 ?
SENP6 inh: 40.6; PPC-1+TRAIL kill: 50.0*; SENP7 inh: 33.6; SENP8 block-1: -279.4; TRAIL sens C8: 57.7*; SENP8 block-2: 33.8; PPC1 cytotox: 54.9*

Results for CCN(CC)C(=O)CN(c1cc2c(cc1OC)oc1ccccc12)S(=O)(=O)c1ccccc1 ?
SENP6 inh: -17.1; PPC-1+TRAIL kill: -7.7; SENP7 inh: -4.1; SENP8 block-1: 8.6; TRAIL sens C8: 0.2; SENP8 block-2: -0.6; PPC1 cytotox: -18.9

Results for CC1CN(c2nc3ccccc3nc2SCC(=O)Nc2cccc(C(F)(F)F)c2)CC(C)O1 (stereo unspecified) ?
SENP6 inh: -16.1; SENP7 inh: 7.2; SENP8 block-1: -129.5; TRAIL sens C8: 20.6; SENP8 block-2: -13.3

How did Cc1ccc(NC2=C/C(=N\S(=O)(=O)c3cccs3)c3ccccc3C2=O)c(C)c1 do in these assays?
SENP6 inh: 75.6*; PPC-1+TRAIL kill: 51.6*; SENP7 inh: 81.3*; SENP8 block-1: 115.9*; TRAIL sens C8: 95.6*; SENP8 block-2: 91.5*; PPC1 cytotox: 53.6*

How did Cc1ccnc(NC(=O)COc2ccccc2[N+](=O)[O-])c1 do in these assays?
PPC-1+TRAIL kill: 43.9; SENP8 block-1: -1.6; TRAIL sens C8: 52.1*; PPC1 cytotox: 52.5*

What do the screens show for `O=C(Nc1ccccc1[N+](=O)[O-])c1cccc(N2C(=O)CCC2=O)c1`?
SENP6 inh: -4.9; SENP7 inh: -6.0; SENP8 block-1: 1.9; TRAIL sens C8: -10.4; SENP8 block-2: -12.0

Results for O=c1c2ccccc2cnn1-c1nc2ccccc2[nH]1 ?
PPC-1+TRAIL kill: 94.0*; SENP8 block-1: -371.7; TRAIL sens C8: 94.3*; PPC1 cytotox: 93.8*

What do the screens show for `CCOc1ccccc1NC(=O)CSc1nnnn1C1CCCC1`?
SENP6 inh: -20.3; SENP7 inh: -1.5; SENP8 block-1: 14.7; TRAIL sens C8: 4.3; SENP8 block-2: 7.3

Assay outcomes deposited in PubChem by Sanford-Burnham Center for Chemical Genomics.
